High-throughput results as filed in PubChem BioAssay.
Only some compounds are listed: those with a hit (about 7.3% of all), similar ones and a draw of the others.
uPA generation – blocks generation of uPA at the cell surface; cell surface uPA generation assay, qHTS; 330,000 compounds, 0.31% hits; Potency, µM (highest dose often 38.3 µM), usual class: inhibitors; active means well fitted inhibition curve with a large enough effect; inconclusive means small, poorly fitted or top-dose-only effect; inactive means no such curve, though single readings can be large or run the other way; tested in mouse RAW 264.7 cells; further: nearly all actives have a fitted effect of over 55% in size
SMN2 splice enh – increases expression of the SMN2 splice variant. Potency, µM (highest dose often 46.1 µM), usual class: activators. HEK293 SMN2-luciferase splicing reporter, luminescence, 30-36 h. 210,000 compounds, 2.8% hits; further: nearly all actives have a fitted effect of over 55% in size
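qHTS luciferase splicing reporter: luminescence rises when SMN2 exon 7 is included in transfected HEK293 cells. Compound exposure lasted 30-36 h at 37C, with 4.5 mM final sodium butyrate as control, followed by a ONE-Glo read.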
Rab9 promoter act – Rab9 promoter activation; Potency, µM (top dose mostly 9.22 µM), most hits filed as activators; 320,000 compounds, 2.8% hits; Huh7 Rab9 promoter-luciferase reporter, luminescence, 24 h; AID 485297; further: nearly all actives have a fitted effect of over 60% in size
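Using Huh7 cells stably transfected with Rab9 promoter–luciferase, compounds were incubated 24 h at 37 °C, 5% CO2; luciferase luminescence was read 10 min after reagent addition.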
FLuc modulator – inhibits or activates purified firefly luciferase, miR-21 counter-screen. P08659. purified FLuc, Km substrates, luminescence inhibition. Potency, µM (series often up to 57.5 µM), most hits filed as inhibitors. 360,000 compounds, 6.9% hits; further: nearly all actives have a fitted effect of over 55% in size
Target sequence (P08659 whole entry, looked up): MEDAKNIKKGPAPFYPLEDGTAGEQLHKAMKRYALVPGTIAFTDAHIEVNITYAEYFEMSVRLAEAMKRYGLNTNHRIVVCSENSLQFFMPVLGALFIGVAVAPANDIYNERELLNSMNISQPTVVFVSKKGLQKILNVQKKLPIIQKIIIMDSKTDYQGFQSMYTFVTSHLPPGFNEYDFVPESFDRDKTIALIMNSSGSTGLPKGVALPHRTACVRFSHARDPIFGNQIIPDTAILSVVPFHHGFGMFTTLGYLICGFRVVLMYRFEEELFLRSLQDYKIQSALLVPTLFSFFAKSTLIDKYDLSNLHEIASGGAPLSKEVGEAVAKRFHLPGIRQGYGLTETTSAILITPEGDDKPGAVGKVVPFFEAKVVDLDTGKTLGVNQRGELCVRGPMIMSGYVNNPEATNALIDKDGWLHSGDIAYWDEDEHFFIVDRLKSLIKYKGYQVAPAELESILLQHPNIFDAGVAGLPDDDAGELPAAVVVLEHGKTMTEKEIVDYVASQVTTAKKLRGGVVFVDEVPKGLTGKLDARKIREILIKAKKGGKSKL
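Biochemical qHTS of compounds, final roughly 60 µM downward over six points, against 10 nM purified firefly luciferase using Km concentrations of substrates (10 uM D-luciferin, 10 uM ATP) in Tris acetate pH 7.5 buffer; luminescence output.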
ELG1 genotox – genotoxicity induction in ELG1-luciferase HEK293T cells. HEK293T ELG1-luciferase reporter, luminescence, 16 h. Potency, µM (series often up to 46 µM), usual class: activators. 330,000 compounds, 1.3% hits. AID 504466; further: nearly all actives have a fitted effect of over 60% in size
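Quantitative HTS format in 1536-well plates. HEK293T ELG1-luciferase reporter cells receive test compound and are incubated 16 hr at 37 °C, 5% CO2; ONE-Glo added, 30 min room temperature, then luminescence read.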
NPC1 promoter act – NPC1 promoter activation; Huh7 NPC1 promoter luciferase reporter, 24 h; 320,000 compounds, 2.4% hits; Potency, µM (series often up to 9.22 µM), most hits filed as activators; further: nearly all actives have a fitted effect of over 60% in size
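Luminescence read-out of NPC1 promoter-driven luciferase in stably transfected Huh7 cells; compounds delivered in DMSO and left 24 h at 37C, 5% CO2, qHTS titration format.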
Hits are given with their value; . = inactive; ? = inconclusive; / = no result shown; [ ] = another dose, or the depositor's remark. Unless noted, the call rests on the fitted dose curve; in most records, active means well fitted curve in the direction sought with a large enough effect; inconclusive means small, poorly fitted or top-dose-only effect, or another doubt; inactive means no such curve, though single readings can be large; an effect the other way counts as inactive or inconclusive.

SMILES	uPA generation	SMN2 splice enh	Rab9 promoter act	FLuc modulator	ELG1 genotox	NPC1 promoter act
Cc1ccn2c(Nc3ccccc3C)c(-c3ccncc3)nc2c1	.	18µM	.	?	.	.
Cc1ccc(C)c(NC(=O)CCC(=O)N/N=C/c2ccc3c(c2)OCO3)c1	.	/	.	11µM	.	.
CC(Oc1ccc(Cl)cc1Cl)c1nc(-c2ccc(NC(=O)c3ccco3)cc2)no1 (configuration not stated)	.	.	?	15µM	?	.
COc1cccc(/C=C2\SC(N3CCCC(C)C3)=NC2=O)c1OC (configuration not stated)	.	/	?	5.36µM	?	?
COc1cccc(NC(=O)c2sc3nc(C)c(C(=O)Nc4ccc(Cl)cc4)c(-c4ccc(Br)cc4)c3c2N)c1	/	.	/	.	/	/
Cn1ncc2cc(NC(=S)NC(=O)c3ccccc3)ccc21	.	.	2µM	12µM	.	2µM
CCCCC/C=C\C[C@@H](O)/C=C/C=C\C/C=C\CCCC(=O)O	/	.	/	/	/	/
CCN(CC)C(=O)CSc1nnc(-c2ccccn2)n1-c1ccccc1OC	.	/	.	.	.	.
CC(=O)Nc1ccc(NC(=O)Nc2ccc(C)c(C)c2)cc1	.	.	.	.	?	.
Cc1cc(N2CCCCC2)n2ncc(-c3ccccc3)c2n1	.	.	0.32µM	0.27µM	?	0.45µM
Cc1ccc(Nc2ncccc2C(N)=O)cc1	.	11.2µM	2.82µM	?	?	3.55µM
COc1cc(OC)c(NC2=C(c3ccc(C(F)(F)F)cc3)C(=O)c3ccccc32)cc1Cl	/	.	/	.	/	/
Cc1cc(Cl)ccc1C(=O)C1CCCN(C(=O)/C=C/c2cnn(C)c2)C1 (configuration not stated)	.	/	.	.	.	.
CC(=O)/C(N=Nc1ccc2c(c1)OCCO2)=C(\C)O	?	.	.	9.5µM	?	.
O=C(Nc1ccc(F)cc1F)c1ccc2c(=O)n3c(nc2c1)CCC3	?	/	1.1µM	11µM	?	1.1µM
COCCCNC(=O)c1cnn(-c2ccc(F)cc2F)c1C1CCNCC1	/	/	/	.	/	/
CCc1nnc(NC(=O)CSc2n[nH]c(-c3ccccc3O)n2)s1	.	/	.	16.9µM	.	.
O=C1/C(=C\c2cccnc2)CCc2ccccc21	.	/	.	6µM	.	.
N#Cc1nc(-c2ccc(Cl)cc2)oc1NCCc1ccccn1	.	.	?	.	8.2µM	?
COc1ccc(Br)cc1CNC(=O)CN1CCSc2ccccc21	/	/	/	.	/	/
CCCc1nnc(-c2ccc(OC)cc2)o1	.	.	.	?	.	.
OC[C@H]1O[C@@H](Oc2cc(O)cc(/C=C/c3ccc(O)cc3)c2)[C@H](O)[C@@H](O)[C@@H]1O	/	/	.	19µM	/	.
C/C=C\C=C/C(=O)Nc1cccc(C2=NOC3(C2)C[C@H](C(N)=O)N(C(=O)c2ccc(OC)cc2)C3)c1 (some centres not stated)	.	/	.	15.1µM	.	.
COc1ccc(NC(C)=O)cc1S(=O)(=O)Nc1ccc(S(=O)(=O)N2CCCCC2)cc1	.	/	/	/	.	/
Cn1nnc(NC(=O)c2cccc(F)c2)n1	.	.	.	.	.	.
SMILES	uPA generation	SMN2 splice enh	Rab9 promoter act	FLuc modulator	ELG1 genotox	NPC1 promoter act
Cc1nn(C)c(=O)n1-c1ccc(Oc2ccccc2)cc1	.	.	.	.	.	.
CCn1c(NCc2ccc(N(C)C)cc2)nc2ccccc21	.	.	.	13µM	?	.
O=C(COC(=O)c1ccccc1F)c1ccc(-n2nncc2-c2ccco2)cc1	.	.	.	12µM	.	.
O=C(c1ccc2nc(N3CCCCC3)sc2c1)N1CCN(Cc2ccc3c(c2)OCO3)CC1	.	.	.	.	23µM	.
c1ccc(-c2cc(-c3nc(-c4ccccn4)no3)c3ccccc3n2)cc1	.	/	/	/	/	/
O=c1[nH]c(-c2ccc(O)cc2)nc2scc(-c3cccs3)c12	.	/	2µM	11µM	?	2.8µM
CCOC(=O)N/N=C/c1ccc(C)o1	/	.	.	.	.	.
Cc1ccc(C(=O)N/C(=C\c2ccc(Cl)cc2)C(=O)NC2CCCCC2)cc1	/	.	/	.	/	/
Cc1ccc(-c2n[nH]c(Cc3ccccc3)n2)cc1	.	/	2.5µM	19µM	?	2.8µM
Cc1csc(NC(=O)CCc2c(C)nc3cc(-c4cccc(F)c4)nn3c2C)n1	.	.	.	.	.	.
O=C(Nc1cccnc1)c1ccc(Br)s1	/	.	.	.[2.3 µM]	.	.
COc1ccc2[nH]c3c(c2c1)CCNC3c1ccc([N+](=O)[O-])o1 (configuration not stated)	.	/	.	.	.	.
COc1ccccc1CNC(=O)CSc1nc2nc(C)c(Cc3ccccc3Cl)c(C)n2n1	/	.	/	.	/	/
O=C(N/N=C\c1cn[nH]c1-c1ccccc1)c1cccnc1	.	.	.	?	.	.
